Test results as given in PubChem BioAssay (Tox21).
Inconclusive results are not listed. Where a call stands in place of a potency, no number is given. Active and inactive are the calls of the source. Unless noted, calls follow the shape of the dose curve; as a rule, active = well fitted curve in the direction sought with a large enough effect in the repeat runs; inconclusive = weak or mixed curves; inactive = no such curve, though single readings can be large; an effect the other way counts as inactive or inconclusive. Residues, ends and D or L forms follow the SMILES beside them.

What was measured:
[1] = qHTS assay to identify small molecule agonists of the peroxisome proliferator-activated receptor delta (PPARd) signaling pathway - cell viability counter screen (AID 743211); also: nearly all actives have a fitted effect of over 55% in size
In short: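 Following 5 h plating at 37 C and 5% CO2, PPARd UAS-bla HEK293H cells took up test compounds for 17 h. Viability was quantified by luminescence 30 min after CellTiter-Glo addition at room temperature.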

[2] = molecular target: Peroxisome proliferator-activated receptor delta (Homo sapiens) (UniProt Q03181); assay: qHTS assay to identify small molecule agonists of the peroxisome proliferator-activated receptor delta (PPARd) signaling pathway (AID 743212; calls by dose curve)
Chain of Peroxisome proliferator-activated receptor delta (Homo sapiens) (Q03181 whole entry, looked up): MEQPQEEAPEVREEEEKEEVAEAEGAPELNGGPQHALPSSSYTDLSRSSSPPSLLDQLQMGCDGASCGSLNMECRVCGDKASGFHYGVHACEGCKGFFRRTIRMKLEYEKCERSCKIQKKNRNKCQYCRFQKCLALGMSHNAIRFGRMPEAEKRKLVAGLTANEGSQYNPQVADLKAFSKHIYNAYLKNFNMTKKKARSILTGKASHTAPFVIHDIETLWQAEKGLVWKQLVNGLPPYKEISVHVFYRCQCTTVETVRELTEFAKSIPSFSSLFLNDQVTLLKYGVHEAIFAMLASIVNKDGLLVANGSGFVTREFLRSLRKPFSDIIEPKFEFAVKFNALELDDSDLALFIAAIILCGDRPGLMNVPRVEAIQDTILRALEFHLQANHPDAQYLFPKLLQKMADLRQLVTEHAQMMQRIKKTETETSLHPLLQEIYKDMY
In short: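 A PPARd-bla HEK293H line with beta-lactamase under an Upstream Activator Sequence is treated with compounds at 37 C. Substrate loading for 2 h at room temperature precedes the fluorescence measurement.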

[3] = qHTS assay to identify small molecule antagonists of the peroxisome proliferator-activated receptor delta (PPARd) signaling pathway - cell viability counter screen (AID 743213); also: nearly all actives have a fitted effect of over 50% in size
In short: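 Agonist-stimulated (L165041, 300 nM final) HEK293H PPARd UAS-bla cells are exposed to compounds for 17 h at 37 C, and ATP-based luminescence (CellTiter-Glo) from the same wells reports cytotoxicity.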

[4] = molecular target: Peroxisome proliferator-activated receptor delta (Homo sapiens) (UniProt Q03181); assay: qHTS assay to identify small molecule antagonists of the peroxisome proliferator-activated receptor delta (PPARd) signaling pathway (AID 743215; active = well fitted inhibition curve with a large enough effect in the signal ratio in the repeat runs, not every such curve was filed as active; the % refers to the signal ratio; also: series mostly up to about 62 µM)
In short: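 HEK293H UAS-bla, PPARd; agonist L165041 300 nM final with cpd in DMSO; 37 C 17 h; FRET substrate, RT 2 h; fluorescence intensity.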

[5] = molecular target: Bile acid receptor (Homo sapiens) (UniProt Q96RI1); assay: qHTS assay to identify small molecule antagonists of the farnesoid-X-receptor (FXR) signaling pathway (AID 743217; active = well fitted inhibition curve with a large enough effect in the signal ratio in the repeat runs, not every such curve was filed as active; the % refers to the signal ratio; also: potency is read from the fitted curve at half-maximal effect)
Chain of Bile acid receptor (Homo sapiens) (Q96RI1 whole entry, looked up): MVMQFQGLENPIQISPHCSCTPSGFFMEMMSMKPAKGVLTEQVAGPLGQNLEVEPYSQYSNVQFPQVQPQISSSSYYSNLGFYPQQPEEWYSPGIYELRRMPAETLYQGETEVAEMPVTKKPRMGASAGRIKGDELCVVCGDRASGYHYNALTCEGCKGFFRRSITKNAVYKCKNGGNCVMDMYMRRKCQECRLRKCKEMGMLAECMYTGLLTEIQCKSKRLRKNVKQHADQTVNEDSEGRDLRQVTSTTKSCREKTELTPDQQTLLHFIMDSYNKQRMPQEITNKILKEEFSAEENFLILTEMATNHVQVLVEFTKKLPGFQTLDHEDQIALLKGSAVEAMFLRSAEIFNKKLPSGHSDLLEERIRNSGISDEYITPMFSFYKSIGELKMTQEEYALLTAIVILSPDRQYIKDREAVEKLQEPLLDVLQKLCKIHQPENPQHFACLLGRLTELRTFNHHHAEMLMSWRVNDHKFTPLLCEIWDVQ
In short: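 GeneBLAzer FXR-UAS-bla HEK 293T, CDCA-stimulated (50 uM final). Compound treatment 16 h, 37 °C. Detection: beta-lactamase cleavage of B/G FRET substrate, fluorescence.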

[6] = molecular target: Bile acid receptor (Homo sapiens) (UniProt Q96RI1); assay: qHTS assay to identify small molecule agonists of the farnesoid-X-receptor (FXR) signaling pathway (AID 743220; active = well fitted activation curve with a large enough effect in the signal ratio in the repeat runs, not every such curve was filed as active; the % refers to the signal ratio)
In short: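 Beta-lactamase reporter under UAS control in GeneBLAzer FXR HEK 293T cells (5000/well) measured with LiveBLAzer FRET substrate after 2 h at room temperature. Compound exposure lasted 16 h at 37C.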

[7] = qHTS assay to identify small molecule antagonists of the farnesoid-X-receptor (FXR) signaling pathway - cell viability counter screen (AID 743221; active = well fitted cell-killing curve with a large enough effect in the repeat runs, not every such curve was filed as active; also: nearly all actives have a fitted effect of over 50% in size)
In short: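 Compound effects on cell number were measured as CellTiter-Glo luminescence in HEK 293T cells expressing FXR-UAS-bla, after 16 h at 37 C with 50 uM CDCA (final).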

[8] = molecular target: Vitamin D3 receptor (Homo sapiens) (UniProt P11473); assay: qHTS assay to identify small molecule agonists of the vitamin D receptor (VDR) signaling pathway (AID 743222; calls by dose curve)
Chain of Vitamin D3 receptor (Homo sapiens) (P11473 whole entry, looked up): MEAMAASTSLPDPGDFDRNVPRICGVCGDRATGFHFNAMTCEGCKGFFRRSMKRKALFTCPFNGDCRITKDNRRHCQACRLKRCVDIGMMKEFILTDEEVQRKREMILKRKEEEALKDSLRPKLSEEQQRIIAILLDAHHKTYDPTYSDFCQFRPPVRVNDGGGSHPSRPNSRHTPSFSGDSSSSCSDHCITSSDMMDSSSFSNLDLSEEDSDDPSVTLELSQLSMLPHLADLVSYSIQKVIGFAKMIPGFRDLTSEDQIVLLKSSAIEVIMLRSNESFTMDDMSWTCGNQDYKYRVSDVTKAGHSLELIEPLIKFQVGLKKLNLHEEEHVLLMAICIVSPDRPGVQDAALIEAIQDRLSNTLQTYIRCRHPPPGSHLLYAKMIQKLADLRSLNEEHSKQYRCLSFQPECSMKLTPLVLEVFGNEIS
In short: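 In VDR-bla cells, compound-induced beta-lactamase expression is quantified by FRET substrate fluorescence. Treatment lasts 16 h at 37C; substrate develops 2 h at room temperature.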

[9] = molecular target: Vitamin D3 receptor (Homo sapiens) (UniProt P11473); assay: qHTS assay to identify small molecule antagonists of the vitamin D receptor (VDR) signaling pathway (AID 743223; active = well fitted inhibition curve with a large enough effect in the signal ratio in the repeat runs, not every such curve was filed as active; the % refers to the signal ratio)
In short: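 Beta-lactamase activity in VDR-bla cells is measured by FRET substrate fluorescence (2 h, room temperature) after cells spend 16 h at 37C with test compound and 3 nM final 1alpha,25-dihydroxyvitamin D3.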

[10] = qHTS assay to identify small molecule agonists of the farnesoid-X-receptor (FXR) signaling pathway - cell viability counter screen (AID 743218); also: nearly all actives have a fitted effect of over 45% in size
In short: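 Parallel cytotoxicity test: compound-treated (16 h, 37 C) HEK 293T FXR-bla reporter cells were lysed with CellTiter-Glo and luminescence recorded.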

Structure (SMILES)	outcome [1]	outcome [2]	outcome [3]	outcome [4]	Potency [5]	outcome [6]	outcome [7]	outcome [8]	outcome [9]	outcome [10]
COC(=O)[C@H](Cc1ccccc1)NC(=O)[C@@H](N)CC(=O)O (H-Asp-Phe-OMe)	inactive	inactive	inactive	inactive	inactive	inactive	inactive			
COc1ccc2[nH]cc(CCNC(C)=O)c2c1	inactive	inactive	inactive	inactive	inactive	inactive	inactive	inactive	inactive	
C1N2CN3CN1CN(C2)C3	inactive	inactive	inactive	inactive	inactive	inactive	inactive	inactive	inactive	inactive
CC(O)CN(CCN(CC(C)O)CC(C)O)CC(C)O (stereo not given)	inactive	inactive	inactive	inactive	inactive	inactive	inactive	inactive	inactive	
O=C(O)c1cc(N=Nc2ccc(S(=O)(=O)Nc3ccccn3)cc2)ccc1O	inactive	inactive	inactive	inactive			inactive	inactive	inactive	inactive
CCCCC(CC)COC(=O)/C=C/c1ccc(OC)cc1 (stereo not given)	inactive	inactive	inactive	inactive			inactive	inactive	inactive	
OC(Cn1cncn1)(Cn1cncn1)c1ccc(F)cc1F	inactive	inactive	inactive	inactive			inactive	inactive	inactive	inactive
Cc1ccc(C)c(OCCCC(C)(C)C(=O)O)c1	inactive	inactive	inactive	inactive	inactive	inactive	inactive			
CCOc1ccc(NC(=O)CC(C)O)cc1 (stereo not given)	inactive	inactive	inactive	inactive	inactive	inactive	inactive			
CC(=O)OCC(COC(C)=O)OC(C)=O	inactive	inactive	inactive	inactive			inactive	inactive	inactive	inactive
NC(N)=O	inactive	inactive	inactive	inactive			inactive			inactive
OCCc1ccccc1	inactive	inactive	inactive	inactive	inactive	inactive	inactive			
Nc1ccc(S(=O)(=O)Nc2nccs2)cc1	inactive	inactive	inactive	inactive			inactive	inactive	inactive	inactive
O=C(O)CCC(=O)O	inactive	inactive	inactive	inactive	inactive	inactive	inactive	inactive	inactive	inactive
Cc1cn([C@H]2C[C@H](N=[N+]=[N-])[C@@H](CO)O2)c(=O)[nH]c1=O	inactive	inactive	inactive	inactive	inactive	inactive	inactive	inactive	inactive	
CC(C)[C@@H]1CC[C@@H](C)C[C@H]1O	inactive	inactive	inactive	inactive	inactive	inactive	inactive	inactive	inactive	inactive
CCCC(O)C(CC)CO (stereo not given)	inactive	inactive	inactive	inactive			inactive			inactive
CCCN(CCC)S(=O)(=O)c1ccc(C(=O)O)cc1	inactive	inactive	inactive	inactive	inactive	inactive	inactive	inactive	inactive	inactive
Cc1noc(NS(=O)(=O)c2ccc(N)cc2)c1C	inactive	inactive	inactive	inactive	inactive	inactive	inactive			inactive
NC(=O)c1ccccc1O	inactive	inactive	inactive	inactive	inactive	inactive	inactive	inactive	inactive	inactive
O=C(c1ccccc1)C(O)c1ccccc1 (stereo not given)	inactive	inactive	inactive	inactive			inactive	inactive	inactive	inactive
O=C(O)c1[nH]n(-c2ccc(S(=O)(=O)O)cc2)c(=O)c1N=Nc1ccc(S(=O)(=O)O)cc1	inactive	inactive	inactive	inactive	inactive	inactive	inactive	inactive	inactive	
CCCCOC(=O)CC(CC(=O)OCCCC)(OC(C)=O)C(=O)OCCCC	inactive	inactive	inactive	inactive	inactive	inactive	inactive	inactive	inactive	inactive
O=C(C1CCCCC1)N1CC(=O)N2CCc3ccccc3C2C1 (stereo not given)	inactive	inactive	inactive	inactive			inactive	inactive	inactive	inactive
Nc1ccc(S(=O)(=O)c2ccc(N)cc2)cc1	inactive	inactive	inactive	inactive	inactive	inactive	inactive			inactive

Structure (SMILES)	outcome [1]	outcome [2]	outcome [3]	outcome [4]	Potency [5]	outcome [6]	outcome [7]	outcome [8]	outcome [9]	outcome [10]
Cc1ccc(O)cc1	inactive	inactive	inactive	inactive	inactive	inactive	inactive	inactive	inactive	
c1ccc2[nH]ccc2c1	inactive	inactive	inactive	inactive			inactive	inactive	inactive	inactive
NNC(=O)c1ccncc1	inactive	inactive	inactive	inactive			inactive	inactive	inactive	inactive
CC(O)C(=O)O (stereo not given)	inactive	inactive	inactive	inactive	inactive	inactive	inactive	inactive	inactive	inactive
NC(=O)c1cnccn1	inactive	inactive	inactive	inactive			inactive	inactive	inactive	inactive
Cc1cc(=O)[nH]c(=S)[nH]1	inactive	inactive	inactive	inactive	inactive	inactive	inactive	inactive	inactive	
Nc1ccc(C(=O)O)cc1	inactive	inactive	inactive	inactive	inactive	inactive	inactive			inactive
Cc1ccc(S(=O)(=O)NC(=O)NN2CCCCCC2)cc1	inactive	inactive	inactive	inactive			inactive	inactive	inactive	
Nc1ccn([C@H]2CC[C@@H](CO)O2)c(=O)n1	inactive	inactive	inactive	inactive			inactive			inactive
Nc1ccc(O)c(C(=O)O)c1	inactive	inactive	inactive	inactive	inactive	inactive	inactive	inactive	inactive	
O=c1cc[nH]c(=S)[nH]1	inactive	inactive	inactive	inactive	inactive	inactive	inactive			inactive
CCC1(c2ccccc2)C(=O)NCNC1=O	inactive		inactive		inactive	inactive	inactive	inactive	inactive	
O=C(O)c1cccc([N+](=O)[O-])c1	inactive		inactive				inactive			inactive
Oc1ccc(/C=C/c2cc(O)cc(O)c2)cc1	inactive	inactive	inactive		24.5 µM (active)	inactive	inactive	inactive	inactive	inactive
CC(O)CO (stereo not given)	inactive	inactive	inactive	inactive			inactive	inactive	inactive	
CC(C)(Oc1ccc(C2CC2(Cl)Cl)cc1)C(=O)O (stereo not given)	inactive	inactive	inactive	inactive			inactive	inactive	inactive	
O=C(O)c1cccnc1	inactive		inactive				inactive			inactive
NC(N)=NC(=O)c1nc(Cl)c(N)nc1N	inactive		inactive				inactive	inactive	inactive	
N=C(N)c1ccc(OCCCCCOc2ccc(C(=N)N)cc2)cc1	inactive	inactive	inactive				inactive	inactive	inactive	inactive
O=c1ccc2ccccc2o1	inactive		inactive		inactive	inactive	inactive			
Cn1cc[nH]c1=S	inactive	inactive	inactive	inactive			inactive	inactive	inactive	
O=C(O)CS	inactive	inactive	inactive	inactive			inactive	inactive	inactive	
NS(=O)(=O)c1cc(C(=O)O)c(NCc2ccco2)cc1Cl	inactive	inactive	inactive				inactive	inactive	inactive	inactive
CC(=O)NS(=O)(=O)c1ccc(N)cc1	inactive	inactive	inactive	inactive			inactive	inactive	inactive	
COc1c2occc2cc2ccc(=O)oc12	inactive		inactive		inactive	inactive	inactive	inactive	inactive	inactive

Structure (SMILES)	outcome [1]	outcome [2]	outcome [3]	outcome [4]	Potency [5]	outcome [6]	outcome [7]	outcome [8]	outcome [9]	outcome [10]
CCCCCCCCCCCCCCCC(=O)O	inactive		inactive				inactive	inactive	inactive	
Cc1cc(=O)n(-c2ccccc2)n1C	inactive		inactive		inactive	inactive	inactive	inactive	inactive	
C[C@]12C=CC(=O)C=C1CC[C@@H]1[C@@H]2[C@@H](O)C[C@@]2(C)[C@H]1CC[C@]2(O)C(=O)CO	inactive	inactive	inactive				inactive			inactive
O=C(O)/C=C\C(=O)O	inactive	inactive	inactive	inactive			inactive	inactive	inactive	
CCCCC1C(=O)N(c2ccccc2)N(c2ccccc2)C1=O	inactive		inactive		inactive	inactive	inactive	inactive	inactive	
CCCC(CCC)C(=O)O	inactive		inactive				inactive	inactive	inactive	
Cn1c(=O)c2[nH]cnc2n(C)c1=O	inactive	inactive	inactive		inactive	inactive	inactive			
O=S(=O)(O)NC1CCCCC1	inactive		inactive				inactive	inactive	inactive	
CCCNC(=O)NS(=O)(=O)c1ccc(Cl)cc1	inactive	inactive	inactive	inactive			inactive	inactive	inactive	
O=C(O)C(=O)O	inactive		inactive				inactive	inactive	inactive	
O=C(O)CCCCC(=O)O	inactive	inactive	inactive		inactive	inactive	inactive	inactive	inactive	
C/C=C/c1ccc(OC)cc1	inactive	inactive	inactive				inactive			inactive
O=NO	inactive		inactive				inactive	inactive	inactive	
CNC[C@H](O)c1cccc(O)c1	inactive		inactive				inactive	inactive	inactive	
Cc1ccccc1C(OCCN(C)C)c1ccccc1 (stereo not given)		inactive	inactive	inactive	inactive	inactive	inactive			
O=C(c1ccccc1)c1ccccc1	inactive		inactive		inactive	inactive	inactive	inactive	inactive	
O=C(O)CCCCCCCC(=O)O	inactive		inactive				inactive	inactive	inactive	
O=C1CN(/N=C/c2ccc([N+](=O)[O-])o2)C(=O)N1	inactive	inactive	inactive				inactive	inactive	inactive	
CC(=O)Nc1nnc(S(N)(=O)=O)s1	inactive		inactive				inactive			inactive
NC(=O)NC1NC(=O)NC1=O (stereo not given)	inactive	inactive	inactive	inactive			inactive	inactive	inactive	
O=S(=O)(O)c1ccc2cc(O)ccc2c1	inactive		inactive				inactive	inactive	inactive	inactive
CC1(C)[C@@H]2CC[C@@]1(C)C(=O)C2	inactive	inactive	inactive	inactive			inactive	inactive	inactive	
O=C1NC(=O)c2ccccc21	inactive		inactive		inactive	inactive	inactive	inactive	inactive	
